Assay outcomes from PubChem BioAssay.
This is a sample that favours compounds with a hit; in the whole collection about 8% have one here.
TSHR antag: blocks TSH signaling through the human TSH receptor; hit rate 0.2% among 330,000; activity change, negative = inhibition, % at 11.5 µM; AID 504810; P16473; TSHR-expressing cells, TSH-stimulated cAMP HTRF, 2 h; active compounds read low;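 active = activity change below a set negative limit, meaning inhibition stronger than a set level, cut at about -70% in these data; inconclusive = activity change between two set negative limits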
Target sequence (P16473 whole entry, looked up): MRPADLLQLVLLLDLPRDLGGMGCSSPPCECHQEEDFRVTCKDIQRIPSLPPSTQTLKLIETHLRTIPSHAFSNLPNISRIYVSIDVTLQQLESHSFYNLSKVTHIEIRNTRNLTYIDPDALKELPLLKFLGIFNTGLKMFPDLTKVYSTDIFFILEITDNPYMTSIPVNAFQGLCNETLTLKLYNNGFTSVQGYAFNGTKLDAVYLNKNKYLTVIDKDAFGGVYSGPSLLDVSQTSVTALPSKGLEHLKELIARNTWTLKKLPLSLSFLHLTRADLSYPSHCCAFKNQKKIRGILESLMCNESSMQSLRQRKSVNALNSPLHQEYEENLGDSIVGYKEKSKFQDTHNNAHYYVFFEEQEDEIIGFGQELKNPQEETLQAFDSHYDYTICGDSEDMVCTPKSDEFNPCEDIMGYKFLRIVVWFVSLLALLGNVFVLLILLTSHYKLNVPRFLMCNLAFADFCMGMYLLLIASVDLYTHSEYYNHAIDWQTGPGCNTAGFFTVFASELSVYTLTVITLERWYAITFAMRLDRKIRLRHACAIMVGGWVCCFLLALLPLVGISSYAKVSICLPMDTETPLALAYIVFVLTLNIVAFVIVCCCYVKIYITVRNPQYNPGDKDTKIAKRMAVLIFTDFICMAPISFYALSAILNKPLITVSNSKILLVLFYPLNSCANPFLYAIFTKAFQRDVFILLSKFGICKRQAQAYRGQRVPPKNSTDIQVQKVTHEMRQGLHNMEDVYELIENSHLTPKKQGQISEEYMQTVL
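Inhibition of cAMP made by TSHR-expressing cells under TSH stimulation (4nM final, EC80; 2 h, 37 deg C) is quantified with a one-step lysis HTRF kit, anti-cAMP cryptate versus cAMP-d2.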
Gal4-VP16 FLuc: inhibits Gal4-VP16 luciferase reporter, ROR gamma counter-screen; Drosophila S2 Gal4-VP16 UAS-luciferase, luminescence, 20 h; Potency, µM (top dose mostly 53.6 µM), most hits filed as inhibitors; hit rate 3.5% among 310,000; AID 2546;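 note: Gal4-VP16 expression switched on by copper sulfate through the metallothionein promoter; nearly all actives have a fitted effect of over 50% in size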
ELG1 DNA repair: blocks ELG1-dependent DNA repair in HEK293T cells | Potency, µM (highest dose often 46.1 µM), most hits filed as inhibitors | HEK293T ELG1-luciferase reporter, luminescence, 16 h; DNA damage induced by 5-fluorouridine | hit rate 2.3% among 330,000; note: nearly all actives have a fitted effect of over 55% in size
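Quantitative HTS, concentration-response format. 2,000 cells/well co-treated with 5-fluorouridine and compound, 16 hr in 5% CO2 at 37 °C; ONE-Glo luminescence read after 30 min.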
FBPA coupling cs: counter-screen for Giardia aldolase inhibitors: coupling enzyme system; coupling enzyme system counterscreen, AmpLite Red fluorescence; activity change, negative = inhibition, % at 58.2 µM, hits read low; hit rate 0.67% among 290,000; in the data active = activity change below about -30%
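Activity here indicates interference with the coupling reaction, not aldolase inhibition. Compounds at 57.5 uM final met coupling enzymes for 10 min at RT; substrate and AmpLite Red detection followed, with a 525/598 nm fluorescence read after 20 min.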
RORg inh: inhibitors of mouse ROR gamma transcriptional activity. Drosophila S2 Gal4-RORgamma UAS-luciferase reporter, 20 h. Potency, µM (highest dose often 53.6 µM), most hits filed as inhibitors. hit rate 5.4% among 310,000; note: nearly all actives have a fitted effect of over 60% in size
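Read-out: Photinus luciferase luminescence; inhibitors lower reporter signal. Insect Schneider cells with Gal4-ROR gamma fusion under metallothionein promoter, UAS reporter; 700 uM final copper sulfate induction, 20 hr, ambient temperature.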
Each line names hits and unclear results; the compound was inactive in the other large screens. Unless noted, calls come from the whole dose curve; as a rule, active = well fitted curve in the direction sought with a large enough effect; inconclusive = small, poorly fitted or top-dose-only effect, or another doubt; inactive = no such curve, though single readings can be large; an effect the other way counts as inactive or inconclusive.

Cc1ccc(-c2nn(-c3ccccc3)cc2C(=O)Nc2ccc(C)c(S(=O)(=O)N3CCOCC3)c2)cc1	ELG1 DNA repair inconclusive, RORg inh inconclusive
O=C(NNc1nc2c(F)cccc2s1)C1=COCCO1	RORg inh 11µM
CCOCCCn1c(=S)[nH]c2ncccc2c1=O	Gal4-VP16 FLuc inconclusive, ELG1 DNA repair inconclusive, RORg inh 10µM
C/C=C\C1=CCCC1Nc1ncnc2ccc(-c3c(C)noc3C)cc12 (stereo unspecified)	Gal4-VP16 FLuc inconclusive, RORg inh 11µM (no result: TSHR antag, ELG1 DNA repair)
O=C1NC(=S)N/C1=C/c1cccc([N+](=O)[O-])c1	ELG1 DNA repair inconclusive
Cc1ccc(CNC(=O)c2cc3c(-c4ccc(Cl)cc4)nn(C)c3s2)o1	ELG1 DNA repair 16.4µM
COc1ccccc1-c1c(C)nn2c(N3CCOCC3)cc(C)nc12	none
CCc1nn(CCCC(=O)NCc2ccc(OC(C)C)cc2)c(=O)c2cc3occc3n12	none
c1ccc2[nH]c(NCc3ccc4c(c3)OCO4)nc2c1	ELG1 DNA repair inconclusive
CCS(=O)(=O)N1Cc2ccccc2CC1C(=O)Nc1nc2ccccc2[nH]1 (stereo unspecified)	ELG1 DNA repair inconclusive, RORg inh inconclusive
CCc1ccc(N2CC(C(=O)Nc3ccc(C)c(S(=O)(=O)N4CCOCC4)c3)CC2=O)cc1 (stereo unspecified)	ELG1 DNA repair 20.6µM
Cc1cc(NC(=O)CCC(=O)N(c2ccccc2)C(C(=O)NC2CCCC2)c2ccccc2F)no1 (stereo unspecified)	none
CCOC(=O)N1CCN(Cc2cc(Cl)c3cccnc3c2O)CC1	Gal4-VP16 FLuc 0.0891µM, ELG1 DNA repair 3.66µM, RORg inh 0.126µM
COc1cc(OC)cc(-c2nnc3n2N=C(c2ccc(OC)cc2OC)CS3)c1	RORg inh inconclusive (no result: TSHR antag, ELG1 DNA repair)
CC(C)(C)C1C/C(=C/c2ccccn2)C(=O)/C(=C/c2ccccn2)C1 (stereo unspecified)	Gal4-VP16 FLuc inconclusive, ELG1 DNA repair inconclusive, RORg inh 5.62µM
COc1ccc(C(=O)NC(=S)Nc2ccc(N3CCOCC3)cc2)cc1Cl	Gal4-VP16 FLuc 7.94µM, ELG1 DNA repair inconclusive, RORg inh 4.47µM
N#Cc1c(NC(=O)c2ccccc2)sc2c1CCCCC2	Gal4-VP16 FLuc inconclusive, ELG1 DNA repair inconclusive, RORg inh inconclusive
Cc1cc(C)c2c(N)c(C(=O)c3ccccc3Cl)sc2n1	none
CCc1nn(C(C)C(=O)NC2CCCCCC2)c(=O)c2cc3occc3n12 (stereo unspecified)	none (no result: FBPA coupling cs)
COc1cc(NS(=O)(=O)c2ccc([N+](=O)[O-])cc2)c2ncccc2c1	Gal4-VP16 FLuc 0.89µM, RORg inh 0.89µM (no result: TSHR antag, ELG1 DNA repair)
COc1ccc(CCn2c(-c3ccncc3)n[nH]c2=S)cc1OC	none
COc1cccc(N/C(=N/C(=S)Nc2ccc(C)cc2C)Nc2nc(C)cc(C)n2)c1	Gal4-VP16 FLuc 3.16µM, ELG1 DNA repair 25.9µM, RORg inh 1.26µM
CC(C)CNC(=O)[C@H](Cc1ccccc1)NC(=O)c1cccs1	none
COc1ccc(/C=C/C(=O)Nc2ccc(C)c(S(=O)(=O)N3CCOCC3)c2)cc1	ELG1 DNA repair 20.6µM (no result: Gal4-VP16 FLuc, FBPA coupling cs, RORg inh)
O=C(N/N=C/c1ccncc1)c1ccccc1[N+](=O)[O-]	none
O=c1c2nc(Br)n([C@@H]3O[C@@H]4CO[P@@](O)(=S)O[C@H]4[C@H]3O)c2nc2[nH]c(-c3ccccc3)cn12	none (no result: TSHR antag, ELG1 DNA repair)
Cc1ccc(C(=O)Nc2cccnc2)cc1S(=O)(=O)N1CCCCCC1	none (no result: FBPA coupling cs)
COc1cccc(-n2cc(CN(C)Cc3nc(Cc4cccc(F)c4)no3)cn2)c1	ELG1 DNA repair inconclusive
CCCOC(=O)c1ccc(Oc2c(-c3ccc(OCC)cc3O)n[nH]c2C)cc1	ELG1 DNA repair inconclusive
COc1ccc(N(CC(=O)Nc2nc3ccc(C)cc3s2)S(=O)(=O)c2c(C)nn(C)c2C)cc1	ELG1 DNA repair 18.4µM
CC1=Nc2ccccc2N=C(NC(=O)CSC(=S)N2CCN(C)CC2)C1c1ccccc1 (stereo unspecified)	none
CC1(C)CC(=O)c2sc(NC(=O)CCS(=O)(=O)c3ccccc3)nc2C1	Gal4-VP16 FLuc 5.6µM, ELG1 DNA repair inconclusive, RORg inh inconclusive
CC(C)Cn1c(-c2ccc(F)cc2)n[nH]c1=S	Gal4-VP16 FLuc 10µM, RORg inh 7.08µM
COc1cc(-c2cc(C(=O)Nc3ccccc3N3CCOCC3)c3ccccc3n2)cc(OC)c1OC	ELG1 DNA repair 5.8µM
CCOC(=O)c1c(NC(=O)C(=O)N/N=C/c2ccccc2OC)sc2c1CCCCC2	none
CC(=O)c1ccc(NC(=O)CSc2nnc(C3CC3)n2C2CC2)cc1	none (no result: Gal4-VP16 FLuc, FBPA coupling cs, RORg inh)
COc1ccc(/C=N/n2c(C3CCCCC3)n[nH]c2=S)c(OC)c1	Gal4-VP16 FLuc 7.1µM, RORg inh 3.5µM
COc1ccc(NC(=S)NNC(=O)c2ccccc2OC(F)F)cc1	RORg inh 13µM
COc1ccc(C2C3=C(CCCC3=O)Nc3nc(C(F)(F)F)nn32)cc1OC (stereo unspecified)	RORg inh 4.5µM
CSCC[C@@H]1NC(=O)[C@@H](NC(=O)[C@H](CCCNC(=N)N)NC(=O)[C@H](CC(C)C)NC(=O)[C@H](CCSC)NC(=O)[C@H](CC(=O)O)NC(=O)[C@H](Cc2ccccc2)NC(=O)[C@@H](N)CC(=O)O)CSSC[C@@H](C(=O)N[C@@H](Cc2c[nH]c3ccccc23)C(=O)N[C@@H](CCC(N)=O)C(=O)N[C@@H](Cc2ccc(O)cc2)C(=O)O)NC(=O)[C@@H]2CCCN2C(=O)[C@H](CCCNC(=N)N)NC(=O)[C@H](Cc2ccccc2)NC(=O)[C@H](C(C)C)NC(=O)[C@H](CCCNC(=N)N)NC(=O)CNC(=O)[C@H](CC(C)C)NC1=O	none (no result: TSHR antag, ELG1 DNA repair)
COC(=O)NC(c1cccs1)C(C(C)=O)C(=O)OC (stereo unspecified)	none (no result: TSHR antag, ELG1 DNA repair)
CCOC(=O)N1CCN(C(=S)NC(=O)c2ccc(Br)cc2)CC1	Gal4-VP16 FLuc 1.26µM, RORg inh 0.562µM
Cc1cc(C)c(NC(=O)CN(CC(=O)O)CC(=O)O)c(C)c1Br	none (no result: TSHR antag, ELG1 DNA repair, FBPA coupling cs)
COc1cccc(-c2ccc3ncnc(NCc4ccc5c(c4)OCO5)c3c2)c1	ELG1 DNA repair 8.2µM (no result: Gal4-VP16 FLuc, FBPA coupling cs, RORg inh)
O=C(NCCc1nnc2ccc(SCC(=O)N3CCCC3)nn12)c1ccc(F)cc1	none
CCOc1cc(/C=N/NC(=O)c2ccccc2-n2cccc2)ccc1O	ELG1 DNA repair inconclusive (no result: Gal4-VP16 FLuc, FBPA coupling cs, RORg inh)
O=C(CC1C(=O)NCCN1CC1CCCCC1)NCc1cccc(F)c1F (stereo unspecified)	none
Cn1c(CSCc2ccc(Cl)cc2)nnc1SCC(=O)Nc1nccs1	ELG1 DNA repair inconclusive
COc1ccc(-c2nc3ccccc3o2)cc1NC(=O)CSc1ccc(Cl)cc1	ELG1 DNA repair inconclusive, RORg inh 1.4µM
CCSc1nnc(NC(=O)CSc2nnc(CNC(=O)c3cc(OC)c(OC)c(OC)c3)o2)s1	Gal4-VP16 FLuc inconclusive, RORg inh 16µM
CC(C)Cc1nc(SCC(=O)NCC2CCCO2)c2c(=O)n(C)c(=O)n(C)c2n1 (stereo unspecified)	none
Fc1ccc(CNC(=S)NCc2cccc(Cl)c2)cc1	Gal4-VP16 FLuc inconclusive (no result: FBPA coupling cs)
CCN1C(=O)[C@@H]2[C@H]3C(=CC[C@@H]2C1=O)C1(OCCCO1)[C@H]1O[C@@H]1[C@H]3O	none (no result: TSHR antag, ELG1 DNA repair)
O=C(CSc1nc2ccccc2c(=O)[nH]1)Nc1ccc([N+](=O)[O-])cc1	ELG1 DNA repair 18µM (no result: Gal4-VP16 FLuc, FBPA coupling cs, RORg inh)
Cc1cccc2c(C(=O)N3CCN(c4ccccn4)CC3)cc(-c3cccc(Br)c3)nc12	Gal4-VP16 FLuc inconclusive, ELG1 DNA repair 14.6µM
Clc1ccc(-c2noc(CSc3nnc(-c4ccncc4)n3-c3ccccc3)n2)cc1	Gal4-VP16 FLuc inconclusive, ELG1 DNA repair 16µM
Cc1ccc(-c2cc(C(=O)N/N=C/C=C/c3ccccc3)n[nH]2)s1	Gal4-VP16 FLuc 7.1µM, RORg inh 4µM
